Compounds without any hit were thinned out: in the full panel of roughly 83,000, 20% have a hit.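 Assay: single dose, 48 h. Readout: percent growth (0 = no net growth; negative = cell death). Active: <10.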 Values without a mark were called inactive. Calls of active or inactive are those of the source.
Legend:
Experiment in all cases: NCI-60 one-dose screen, 48 h (100 = growth as untreated, 0 = no growth, -100 = all killed)
Conditions in all cases: 10 µM unless noted
DU-145 prostate = system: DU-145 prostate
MDA-MB-231 breast = system: MDA-MB-231 breast
RXF 393 renal = system: RXF 393 renal
SF-268 CNS = system: SF-268 CNS
SF-295 CNS = system: SF-295 CNS
SF-539 CNS = system: SF-539 CNS
UACC-257 melanoma = system: UACC-257 melanoma
M14 melanoma = system: M14 melanoma
K-562 leukemia = system: K-562 leukemia
MALME-3M melanoma = system: MALME-3M melanoma

Compound | growth (DU-145 prostate) | growth (MDA-MB-231 breast) | growth (RXF 393 renal) | growth (SF-268 CNS) | growth (SF-295 CNS) | growth (SF-539 CNS) | growth (UACC-257 melanoma) | growth (M14 melanoma) | growth (K-562 leukemia) | growth (MALME-3M melanoma)
COc1cc2nc(Cl)nc(Nc3cccc(C4=Nc5c(N)nc(N)nc5NC(c5ccc(Br)cc5)C4)c3)c2cc1OC (configuration not stated) | 90% | 92.9% | 77.2% | 84.4% | 32% | 93.2% | 105% | 84.1% | – | –
CCO/C=N/C1=C(C#N)C(c2ccc(Cl)cc2)c2sc3c(C)cccc3c2O1 (configuration not stated) | 19.2% | 24.4% | -27.6% (active) | 51.1% | -19.3% (active) | -11.5% (active) | 76.2% | 1.8% (active) | 7.31% (active) | –
COc1cc2nc(Cl)nc(Nc3cccc(C4=Nc5c(N)nc(N)nc5NC(c5ccc(F)cc5)C4)c3)c2cc1OC (configuration not stated) | 79.4% | 76.4% | 51.1% | 77.4% | 2.02% (active) | 88.6% | 92.1% | 86.8% | – | –
CCO/C=N/C1=C(C#N)C(c2ccc(F)cc2)c2sc3c(CC)cccc3c2O1 (configuration not stated) | 19.3% | 29.7% | -20.6% (active) | 47.5% | -6.92% (active) | -12.7% (active) | 69.5% | 8.85% (active) | 8.58% (active) | –
CC[C@]12C=CCN3CC[C@@]4(c5cc(NC(=O)COc6cc(O)c7c(=O)cc(-c8ccccc8)oc7c6)c(OC)cc5N(C)[C@H]4[C@@](O)(C(=O)OC)[C@@H]1OC(C)=O)[C@@H]32 | -33.6% (active) | -58.3% (active) | -92.1% (active) | -60.6% (active) | -85.3% (active) | -77.1% (active) | -76.1% (active) | -75.4% (active) | -1.41% (active) | –
Cc1ccc(C2=NN(C)C(=O)C3(CCCC3)C2)cc1 | 107% | 104% | 124% | 98.1% | 101% | 103% | 100% | 108% | 107% | –
COc1cc(OC)c(S(N)(=O)=O)cc1C(C)=O | 108% | 101% | 121% | 104% | 100% | 101% | 102% | 109% | – | 109%
CC(=O)N(C)C1CCc2c(sc(NC(=O)c3ccc(C(C)(C)C)cc3)c2C(N)=O)C1 (configuration not stated) | 58.9% | 75.5% | 96.2% | 99% | 43.8% | 79.7% | 86.9% | 75.5% | 62.3% | –
NC(N)=Nc1ccc(Nc2cccc(Oc3ccc(Cl)c(C(F)(F)F)c3)c2)cn1 | 38.3% | 47.5% | 56.6% | 53.6% | 23.8% | 78.5% | 31.9% | 41.2% | -48.8% (active) | –
FC(F)(F)c1cc(Nc2cccc(Oc3ccc(NC4=NCCN4)nc3)c2)ccc1Cl | -19.3% (active) | 9.73% (active) | 18.1% | 34.8% | -78.5% (active) | 51.6% | 27% | -50.7% (active) | -19% (active) | –
O=C(CN1CCN(c2cc(=O)n(-c3ccccc3)c3ccccc23)CC1)Nc1nc(-c2ccccc2)cs1 | 72.7% | 62.6% | 76.9% | 79.2% | 66.7% | 77.1% | 48.5% | 69.7% | 22.4% | –
O=C(Cn1cc[n+](CC(=O)c2ccc(-c3ccccc3)cc2)c1)Nc1cccc2cccnc12 | 86.4% | 73.1% | 98.3% | 65.5% | 102% | 79.1% | 34.4% | 85% | 50.5% | –
COc1ccc(C2CC(c3cccc(Nc4nc(Cl)nc5cc(OC)c(OC)cc45)c3)=Nc3c(N)nc(N)nc3N2)cc1 (configuration not stated) | 88.8% | 87% | 76.3% | 86.5% | 60.1% | 91.9% | 106% | 93.5% | 4.51% (active) | –
CNc1ncc2cc(-c3ccc(-c4ncccc4F)cc3Cl)c(=O)n(CC3OCC(N)CO3)c2n1 (configuration not stated) | 63.3% | 10.8% | -9.68% (active) | 24.8% | 74.3% | 67.4% | 93% | 87.9% | 78.8% | –
NC(N)=Nc1ccc(Nc2cccc(Nc3ccc(Cl)c(C(F)(F)F)c3)c2)cn1 | 66.1% | 31% | 77.6% | 33.1% | 11.6% | 80.7% | 42.9% | 47.3% | -2.73% (active) | –
Cc1ccc2sc3c(c2c1)OC(N)=C(C#N)C3c1ccc(Cl)cc1 (configuration not stated) | 76.8% | 65.2% | 50.6% | 89.3% | 74% | 70.8% | 89.8% | 64.5% | – | 71.5%
N#Cc1ccccc1Cn1c2nc(=N)c3ccccc3c-2nc2ccccc21 | 60.3% | 41.8% | 54.3% | 74.3% | 52% | 82.6% | 41.8% | 70% | – | –
O=C(CN1CCN(c2cc(=O)n(-c3ccccc3)c3ccccc23)CC1)Nc1nc(-c2ccc(Cl)cc2)cs1 | 61.6% | 74.7% | 67% | 54.5% | 62.6% | 76.1% | 28% | 55.1% | 24.2% | –
NC(N)=Nc1ccc(Oc2cccc(Nc3ccc(Br)c(C(F)(F)F)c3)c2)cn1 | -94.5% (active) | -57.6% (active) | -10.5% (active) | 7.02% (active) | -86.8% (active) | -50.3% (active) | -28.5% (active) | -62.1% (active) | -30.3% (active) | –
NC(N)=Nc1ccc(Oc2cccc(Nc3ccc(Cl)cc3)c2)cn1 | -18.1% (active) | 10.7% | 1.19% (active) | 41.3% | -75.1% (active) | 73.3% | 28.4% | 42.2% | -68.5% (active) | –
